Assay results from the supplement of paper PMC6953052.
Values joined by “and” are separate entries in the source; they are usually repeats but may differ in a detail not shown here. Equal entries are not always repeated. Structures can show the parent of a compound that is named as a salt. The full ranking holds about 1,700 compounds; the median of “fraction of GFP-LC3-positive cells (≥5 vesicles/cell)” is about 0.43, and the highest 2% start at about 0.81. Only a selection was taken, and the highest values are over-represented in it overall.

test system: CbCln3 Δex7/8/Δex7/8 GFP-LC3 cerebellar neuronal cells; experiment: fraction of GFP-LC3-positive cells (≥5 vesicles/cell); higher = more autophagosome accumulation
Method in brief: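 Compound (~50 nL in DMSO) was pin-transferred in duplicate onto wild-type or mutant CbCln3 cerebellar cells stably expressing GFP-LC3, seeded at 2 × 10^3/well in 384-well plates, for 24 h at 33 °C. After fixation in 3.2% PFA, three fields per well were imaged at 10×. The value reported is the duplicate average of the fraction of cells meeting a vesicle-count threshold, with CellProfiler counting GFP-LC3 vesicles per cell and out-of-focus images excluded. Cells met the threshold at 5 or more vesicles.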

Compound	fraction of GFP-LC3-positive cells
C=C(C)[C@H]1O[C@H]2CC[C@@]3(C)[C@@](O)(CC[C@H]4[C@@H]5OC(C)(C)[C@H]6C[C@@H]7C(=C)Cc8c(Cl)cc9[nH]c(c5c9c8[C@@]76O)[C@@]43C)[C@]23O[C@@H]3[C@H]1O	0.866
CC[C@H]1CN2CCc3cc(OC)c(OC)cc3[C@@H]2C[C@@H]1C[C@H]1NCCc2cc(OC)c(OC)cc21.Cl.Cl [Emetine dihydrochloride]	0.546
Br.C[C@@H]1NCCc2cc(O)c(O)cc21 [Salsolinol hydrobromide]	0.504
C/C=C(/C)C(=O)O[C@H]1C(C)=C2[C@H]([C@@H]1OC(=O)CCCCCCC)[C@@](C)(OC(C)=O)C[C@H](OC(=O)CCC)[C@@]1(O)[C@H]2OC(=O)[C@@]1(C)O	0.847
N=C(N)NOCC[C@H](N)C(=O)O.O.O=S(=O)(O)O [Canavanine sulfate monohydrate (L,+)]	0.416
CCCC(C)(COC(N)=O)COC(=O)NC(C)C (configuration not stated) [Carisoprodol]	0.466
C[N+](C)(C)CCCCCCCCCC[N+](C)(C)C.[Br-].[Br-] [Decamethonium bromide]	0.418
C/C1=C/C(=O)O[C@@H]2C[C@@H](CC[C@H](C)/C=C\CC1)O[C@@](O)([C@@H]1CSC(=O)N1)C2 [Latrunculin B]	0.84
C[C@@]12N[C@@H](Cc3ccccc31)c1ccccc12.O=C(O)/C=C\C(=O)O [(-)-MK 801 hydrogen maleate]	0.432
CC(=O)c1c(O)c(C)c(O)c(Cc2c(O)c3c(c(C(=O)/C=C/c4ccccc4)c2O)OC(C)(C)C=C3)c1O [Rottlerin]	0.553
CC(=O)c1c(O)c(C)c(O)c(Cc2c(O)c3c(c(C(=O)/C=C/c4ccccc4)c2O)OC(C)(C)C=C3)c1O	0.551
CC(=O)O[C@H]1CC[C@@]2(C)C(=CC[C@@H]3[C@@H]2CC[C@]2(C)C(=O)CC[C@@H]32)C1 [Dehydroisoandosterone 3-acetate]	0.384
CN1C(CC(O)c2ccccc2)CCCC1CC(O)c1ccccc1.Cl (configuration not stated) [Lobelanidine hydrochloride]	0.433
COc1cc2c(cc1O)[C@@H]1Cc3ccc(OC)c(O)c3CN1CC2 [Scoulerine]	0.821
COc1ccc2c(c1O)-c1c(OC)c(OC)cc3c1[C@H](C2)N(C)CC3 [Isocorydine (+)]	0.379
COc1ccc2c(c1OC)CN1CCc3cc4c(cc3C1C2)OCO4 (configuration not stated) [(d,l)-Tetrahydroberberine]	0.303
C[C@H]1O[C@@H](OC2CC[C@]3(C=O)[C@H]4CC[C@]5(C)[C@@H](C6=CC(=O)OC6)CC[C@]5(O)[C@@H]4CC[C@]3(O)C2)C[C@H](O)[C@@H]1O (some centres not stated) [Helveticoside]	0.378
N#CC(C#N)=Cc1ccc(O)cc1 [Tyrphostin-8]	0.461
CCN1C[C@@]2(COC)C3[C@@H](OC)[C@H]4[C@@H]1[C@@]3(C1C[C@@]3(O)[C@H](OC(=O)c5ccccc5)C1[C@]4(OC(C)=O)[C@@H](O)[C@H]3OC)[C@@H](OC)C[C@H]2O (some centres not stated) [Aconitine]	0.413
Cc1nccc2c1[nH]c1ccccc12.Cl [Harmane hydrochloride]	0.55
Cc1c2ccncc2c(C)c2c1[nH]c1ccccc12 [Ellipticine]	0.954
O=C(CCCN1CCC(n2c(=O)[nH]c3ccccc32)CC1)c1ccc(F)cc1 [Benperidol]	0.358
COc1cc2c(c(OC)c1OC)-c1ccc(OC)c(=O)cc1[C@@H](NC(C)=O)CC2 [Colchicine]	0.906
COc1cc2c(c(OC)c1OC)-c1ccc(O)c(=O)cc1[C@@H](N)CC2 [Trimethylcolchicinic acid]	0.415

Compound	fraction of GFP-LC3-positive cells
COC1=C[C@@H]2C3=C([C@@H]2C1=O)[C@@H](NC(C)=O)CCc1cc(OC)c(OC)c(OC)c13 [Lumicolchicine gamma]	0.401
CC[C@@H]1/C=C/C=C/C[C@H](C)[C@@H](O)[C@](C)(O)C(=O)[C@H](C)[C@@H](O)[C@H](C)C(=O)[C@H](C)[C@@H](O)[C@H](C)/C=C/C(=O)O[C@H]2[C@@H](C)[C@@H](CC1)O[C@@]1(CC[C@@H](C)[C@@H](C[C@H](C)O)O1)[C@@H]2C [oligomycin A]	0.578
CC1=C2C[C@H]3[C@@H](CC=C4C[C@@H](O)CC[C@@]43C)[C@@H]2CC[C@]12O[C@@H]1C[C@H](C)CN[C@H]1[C@H]2C [cyclopamine]	0.448
CCCCC/C=C\C/C=C\C/C=C\C/C=C\CCCC(=O)NCC(=O)O	0.263
CCCCC/C=C\C/C=C\C/C=C\C/C=C\CCCC(=O)NCc1ccc(O)c(OC)c1 [Arvanil]	0.848
CCCCC/C=C\C/C=C\C/C=C\C/C=C\CCCC(=O)NCCc1ccc(O)c(O)c1 [Arachidonoyl dopamine]	0.658
CCCCC/C=C\C/C=C\C/C=C\C/C=C\CCCC(=O)NCC(=O)O [N-Arachidonoylglycine]	0.376
CC(C)NCC(O)c1ccc(N)c(C#N)c1 (configuration not stated)	0.462
COc1ccc2c(c1OC)C(=O)O[C@@H]2[C@H]1c2cc3c(cc2CCN1C)OCO3.Cl [Hydrastine hydrochloride]	0.423
COc1cc([C@@H]2c3cc4c(cc3[C@H](O)[C@H]3COC(=O)[C@H]23)OCO4)cc(OC)c1OC [Podophyllotoxin]	0.884
Cl.Cl.Fc1ccc(C(OCCN2CCN(CCCc3ccccc3)CC2)c2ccc(F)cc2)cc1	0.168
CO/C1=C\C(C)=C\[C@@H](C)[C@@H](O)[C@@H](C)C/C(C)=C/C=C/[C@H](OC)[C@@H]([C@@H](C)[C@@H](O)[C@H](C)[C@@]2(O)C[C@@H](O)[C@H](C)[C@@H](C(C)C)O2)OC1=O [bafilomycin A1]	0.924
O[C@H]1[C@H]2[C@H](O)CCCN2C[C@H]1O [swainsonine]	0.371
CN1CCC2=C[C@H](O)[C@H]3OC(=O)c4cc5c(cc4[C@H]3[C@@H]21)OCO5 [Hippeastrine hydrobromide]	0.407
CN1CCc2cc3c(cc2[C@H]1[C@@H]1OC(=O)c2c1ccc1c2OCO1)OCO3 [Bicuculline (+)]	0.326
CN1Cc2c(ccc3c2OCO3)[C@@H]2[C@H]1c1cc3c(cc1C[C@@H]2O)OCO3.O [Chelidonine (+)]	0.93
C[C@@H]1CC([C@H](O)CC2CC(=O)NC(=O)C2)C(=O)[C@@H](C)C1 (some centres not stated) [cycloheximide]	0.481
C[C@@]1(CO)[C@H](O)CC[C@@]2(C)[C@H]1CC[C@H]1C[C@@H]3C[C@@]12CC[C@]3(O)CO [aphidicolin]	0.623
CC(=O)OCC(=O)[C@H]1CC[C@H]2[C@@H]3CC[C@H]4C[C@H](O)CC[C@]4(C)[C@H]3C(=O)C[C@]12C [Alfadolone acetate]	0.441
CCCCc1ccc(C(=O)O)nc1 [Fusaric acid]	0.408
O=C1C=CC(=O)c2c(O)cccc21 [juglone]	0.367
N#CC(C#N)=NNc1ccc(OC(F)(F)F)cc1	0.936
COc1cc2c(cc1OC)C(C)NCC2.Cl (configuration not stated)	0.422
Cc1nccc2c1[nH]c1cc(O)ccc12.Cl.O [Harmol hydrochloride monohydrate]	0.441

Compound	fraction of GFP-LC3-positive cells
OC(c1ccccc1)(c1ccccc1)C1CCNCC1 [Azacyclonol]	0.306
C/C(O)=C(\C#N)C(=O)Nc1cc(Br)ccc1Br	0.547 and 0.552
O=C(CCCN1CCC2(CC1)C(=O)NCN2c1ccccc1)c1ccc(F)cc1 [Spiperone]	0.376
C=C1[C@@H]2CC[C@H]3[C@]4(C)C[C@H](O[C@H]5O[C@H](CO)[C@@H](OS(=O)(=O)[O-])[C@H](OS(=O)(=O)[O-])[C@H]5OC(=O)CC(C)C)C[C@@H](C(=O)O)[C@H]4CC[C@]3(C2)[C@H]1O.[K+].[K+] [Atractyloside potassium salt]	0.314
O.O.O.O=C1OC2(c3cc(Br)c([O-])cc3Oc3c2cc(Br)c([O-])[c]3[Hg][OH])c2ccccc21.[Na+].[Na+] (configuration not stated) [Merbromin]	0.954
C[C@@H]1CC[C@@]2(NC1)O[C@H]1C[C@H]3[C@@H]4CC=C5C[C@@H](O)CC[C@]5(C)[C@H]4CC[C@]3(C)[C@H]1[C@@H]2C [Solasodine]	0.378
CN1C[C@H](CNC(=O)OCc2ccccc2)C[C@@H]2c3cccc4c3c(cn4C)C[C@H]21 [Metergoline]	0.238
c1ccc(C2CC2)c(OCC2=NCCN2)c1	0.404
CCNC(=O)[C@H]1O[C@@H](n2cnc3c(N)ncnc32)C(O)[C@H]1O (some centres not stated) [5'-N-Ethylcarboxamidoadenosine (NECA)]	0.445
COc1cc2c(cc1O)C[C@H]1c3c(cc(O)c(OC)c3-2)CCN1C [Boldine]	0.447
Cc1c(C(=O)c2cccc3ccccc23)c2cccc3c2n1[C@H](CN1CCOCC1)CO3	0.451 and 0.539
CC1=NCCc2c1[nH]c1cc(O)ccc21.Cl.O.O [Harmalol hydrochloride dihydrate]	0.479
C[C@H](N)C(=O)N[C@@H](C)C(=O)N[C@@H](Cc1ccccc1)C(=O)CCl	0.742 and 0.818
CC(=O)C(C)O.CC(Cc1ccccc1)NCCC(c1ccccc1)c1ccccc1 (configuration not stated) [Prenylamine lactate]	0.266
CC(C)c1c(CN(C)C(C)Cc2ccccc2)n(C)n(-c2ccccc2)c1=O (configuration not stated) [Famprofazone]	0.405
CC(C)(C)c1cc(C=C(C#N)C#N)cc(C(C)(C)C)c1O	0.718
N#CC(C#N)=Cc1cc(O)c(O)c(O)c1	0.46
N#CC(C#N)=Cc1ccc(O)c(O)c1	0.348
CC(C)(C)c1cc(C=C(C#N)C#N)cc(C(C)(C)C)c1O [tyrphostin 9]	0.882
COc1ccc(CC2c3cc(OC)c(OC)cc3CCN2C)cc1OC (racemic) [Laudanosine (R,S)]	0.508
c1cncc([C@H]2CCCCN2)c1 [Anabasine]	0.34
C[N+]1(C)C2CC[C@H]1C[C@@H](OC(=O)C(CO)c1ccccc1)C2.O=[N+]([O-])[O-] (some centres not stated) [Methylatropine nitrate]	0.451
COc1ccc(CCN2CCC(Nc3nc4ccccc4n3Cc3ccc(F)cc3)CC2)cc1 [Astemizole]	0.587
CC[N+]1(C)CCCC(OC(=O)C(O)(c2ccccc2)c2ccccc2)C1.[Br-] (configuration not stated) [Pipenzolate bromide]	0.4
